Experimental data published in PubChem BioAssay (EPA / NIEHS).
Inconclusive results are not listed. Calls of active or inactive are those of the source. Rule for the calls, unless noted: active = hit-call score of the fitted dose curve at least 0.9, where 1 is the maximum; inactive = score below 0.9.

Key:
[1] = CCTE_Mundy_HCI_iCellGluta_NOG_NeuriteLength: CCTE's Neurite Outgrowth Assay in iCellGluta cells for Neurite Length, Mundy Lab (AID 2284318; active = hit-call score of the fitted dose curve at least 0.9, where 1 is the maximum)
Method in brief: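 Automated high-content imaging of betaIII-tubulin (Alexa Fluor-488) and Hoechst-stained cells gave neurite length, normalized to the DMSO baseline.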

TTR (gene 7276) = experiment: CCTE_GLTED_hTTR_0.5uM: CCTE's human Transthyretin (hTTR) Inhibition Assay, with 0.5uM TTR, Great Lakes Toxicology and Ecology Division (GLTED) Lab (AID 2284320)
Method in brief: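 Probe (ANSA) displacement from 0.5 uM human transthyretin was followed by fluorescence (ex 380, em 475) after a 2 h incubation with chemical. Activity was scored as signal loss and fitted positively relative to DMSO.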

[2] = CCTE_Mundy_HCI_iCellGluta_NOG_NeuronCount: CCTE's Neurite Outgrowth Assay in iCellGluta cells for Neuron Count, Mundy Lab (AID 2284340; active = hit-call score of the fitted dose curve at least 0.9, where 1 is the maximum;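 note: cells fixed about 48 h after compound addition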)
Method in brief: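 Neuron count read by automated high-content imaging of Hoechst 33342 and betaIII-tubulin/Alexa Fluor-488 labelling in human iPSC glutamatergic neurons. Activity fitted relative to DMSO.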

[3] = CCTE_Mundy_HCI_iCellGluta_NOG_NeuriteCount: CCTE's Neurite Outgrowth Assay in iCellGluta cells for Neurite Count, Mundy Lab (AID 2284342; active = hit-call score of the fitted dose curve at least 0.9, where 1 is the maximum;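 note: chemical exposure about 48 hours starting 2 hours after plating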)
SERPINA7 (gene 6906) = experiment: CCTE_GLTED_hTBG: CCTE's human Thyroxine-binding Globulin (TBG) Inhibition Assay, Great Lakes Toxicology and Ecology Division (GLTED) Lab (AID 2284343; active = hit-call score of the fitted dose curve at least 0.9, where 1 is the maximum;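 note: active chemicals lower fluorescence versus DMSO baseline by displacing probe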)
Method in brief: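 Steps: combine TBG with chemical; incubate 2 hours so that disruptors release ANSA; record fluorescence (380 ex, 475 em). Loss of signal was fitted against DMSO controls.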

[4] = Tanguay_ZF_120hpf_MO24: Oregon State University Tanguay Lab 24 Hour Post-fertilization zebrafish Assay for Mortality (AID 2284389)
Method in brief: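 Embryo death at 24 hpf was recorded as present or absent in Tropical 5D zebrafish, dechorionated at 4 hpf and dosed statically from 6 hpf (28C, 0.64% DMSO); 5 uM trimethyltin chloride served as positive control.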

[5] = Tanguay_ZF_120hpf_CRAN: Oregon State University Tanguay Lab 120 Hour Post-fertilization zebrafish Assay for Craniofacial Malformation (AID 2284397)
Method in brief: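 Scoring of craniofacial malformation as a binary endpoint was done at 120 hpf by brightfield microscopy and was not done in dead embryos. Exposure was static, starting at 6 hpf, in dechorionated wild-type embryos held singly at 28C with 0.64% DMSO final.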

[6] = Tanguay_ZF_120hpf_AXIS: Oregon State University Tanguay Lab 120 Hour Post-fertilization zebrafish Assay for Axial Malformation (AID 2284398)
Method in brief: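 Scoring was binary (present or absent) for body-axis defects, judged by brightfield imaging at 120 hpf in surviving larvae. Exposure was static at 28C from 6 hpf in chorion-free 5D wild-type embryos, with 0.64% DMSO vehicle.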

IYD (gene 389434) = experiment: CCTE_GLTED_hIYD: CCTE's human Iodotyrosine Deiodinase (xIYD) Inhibition Assay, Great Lakes Toxicology and Ecology Division (GLTED) Lab (AID 2284317; active = hit-call score of the fitted dose curve at least 0.9, where 1 is the maximum;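 note: cell-free human IYD enzyme made in baculovirus insect cells; iodide freed from monoiodotyrosine measured by cerium arsenite color change at 420 nm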)
Method in brief: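 Iodide liberated from monoiodotyrosine by baculovirus-expressed human IYD over 3 h was determined colorimetrically (Sandell-Kolthoff, 420 nm) after Dowex separation; inhibition is loss of signal versus DMSO.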

[7] = CCTE_Deisenroth_5AR_NBTE_donor: CCTE's 5alpha-reductase NanoBRET Target Engagement Assay […], Deisenroth Lab (AID 2284319); conditions: actives raise or lower the signal
Method in brief: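 HEK293T cells were reverse transfected with an SRD5A2-NanoLuc vector for 20 h, exposed to test chemical (8 points, 10 nM - 29.9 uM) for 3 h, then testosterone tracer for 2 h more. Donor luminescence (460 nm) was read; bidirectional fit versus DMSO.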

[8] = CCTE_Deisenroth_5AR_NBTE_acceptor: CCTE's 5alpha-reductase NanoBRET Target Engagement Assay - Autofluorescence Screen, Deisenroth Lab (AID 2284321); conditions: actives raise or lower the signal;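 note: compound fluorescence in the acceptor channel under 460 nm excitation flags autofluorescence artifacts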
Method in brief: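 Acceptor-channel fluorescence flags artifacts, with excitation fixed at 460 nm. Nominal 100 uM chemical samples were read in triplicate runs, and signal changes were fitted in both directions relative to DMSO.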

SRD5A2 (gene 6716) = experiment: CCTE_Deisenroth_5AR_NBTE_ratio: CCTE's 5alpha-reductase NanoBRET Target Engagement Assay - Ratio, Deisenroth Lab (AID 2284322); conditions: actives raise or lower the signal
Method in brief: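 SRD5A2-NanoLuc HEK293T; cmpd 10 nM-29.9 uM, 3 h preinc + testosterone tracer 2 h; NanoBRET ratio 650/460; bidirectional fit vs DMSO.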

Measured: AC50

C=CC(=O)OCC(F)(F)C(F)(F)C(F)(F)C(F)(F)COC(=O)C=C
active: TTR (gene 7276) 0.886 µM | SERPINA7 (gene 6906) 18.2 µM | [4] 28.3 µM
inactive: [1] | [2] | [3] | [5] | [6]

O=C(Cl)C(F)(F)C(F)(F)C(F)(F)C(F)(F)C(F)(F)C(F)(F)C(F)(F)C(F)(F)F
active: IYD (gene 389434) 139 µM | TTR (gene 7276) 0.491 µM | SERPINA7 (gene 6906) 14.9 µM

FC(F)(F)C(F)(F)C(F)(F)C(F)(F)C(F)(F)C(F)(F)C(F)(F)C(F)(F)F
inactive: [1] | [2] | [3] | [4] | [5] | [6]

O=C(O)C(F)(F)C(F)(F)C(F)(F)C(F)(F)C(F)(F)C(F)(F)C(F)(F)C(F)(F)Cl
inactive: [1] | [2] | [3] | [4]
active: IYD (gene 389434) 74.4 µM | TTR (gene 7276) 0.252 µM | SERPINA7 (gene 6906) 62.6 µM | [5] 37.2 µM | [6] 37.2 µM

OCCCC(F)(F)C(F)(F)C(F)(F)C(F)(F)C(F)(F)C(F)(F)C(F)(F)F
inactive: [1] | [2] | [3] | [4] | [5] | [6]

N=C(N)C(F)(F)C(F)(F)C(F)(F)C(F)(F)C(F)(F)C(F)(F)C(F)(F)F
active: TTR (gene 7276) 4.85 µM
inactive: [1] | [2] | [3] | [4] | [5] | [6]

CC(C)(C)C(=O)CC(=O)C(F)(F)C(F)(F)C(F)(F)F
inactive: TTR (gene 7276) | [2] | [3] | [4] | [5] | [6]

CCN(Cc1cccc(S(=O)(=O)O)c1)c1ccc(C(=C2C=CC(=[N+](CC)Cc3cccc(S(=O)(=O)O)c3)C=C2)c2ccc(O)cc2S(=O)(=O)[O-])cc1
active: IYD (gene 389434) 66.1 µM | [8] 1.52 µM | SRD5A2 (gene 6716) 1.56 µM | SERPINA7 (gene 6906) 25.4 µM
inactive: [7]
